# A selection: hits, their analogues and other compounds. The true share with any hit is near 3.7%.
# Mtb bLac sens: beta-lactam sensitization of Mtb H37Rv, H37Rv | M. tuberculosis H37Rv growth with meropenem, percent inhibition | inhibition, % at 25 µM | 0.27% of 330,000 active | AID 434955, 2010; call rule not given here;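 note: growth measured after seven days incubation then overnight dye step; 0% = bacteria only wells and 100% = bacteria with antibiotic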
# FBA Mtb inh: Mtb FBA enzyme inhibitors, primary screen, biochemical, fluorescence, strain H37Rv; AID 588726, 2011; purified M. tuberculosis FBA, fluorescence read-out; Fructose-bisphosphate aldolase (Mycobacterium tuberculosis (strain ATCC 25618 / H37Rv)), …; inhibition, % at 1 µM; 2.3% of 360,000 active; in the data active = inhibition above about 27%;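 note: 0% = vehicle and 100% = reference inhibitor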
# UGM FP inh: M. tuberculosis UGM enzyme inhibitors, primary screen, biochemical, fluorescence polarization, single point. UDP-galactopyranose mutase (Mycobacterium tuberculosis (strain ATCC 25618 / H37Rv)), …. purified UGM, fluorescence polarization probe displacement. inhibition, % at 10 µM. 0.06% of 320,000 active; in the data active = inhibition above about 10%, passing the limit was not always enough; inconclusive = no clear call, values can overlap the other calls
# FadD28 binding: inhibitors of FadD28 bisubstrate probe binding, primary screen, biochemical, fluorescence polarization, single point. Mycobacterium tuberculosis FadD28 fatty-acid-AMP ligase. inhibition, % at 12.5 µM. 0.22% of 360,000 active. AID 588549, 2011; in the data active = inhibition above about 8.5%, passing the limit was not always enough; inconclusive = no clear call, values can overlap the other calls
# Rv3671c protease: Rv3671c serine protease inhibitors, primary screen, biochemical, fluorescence polarization, M. tuberculosis H37Rv; 0.048% of 320,000 active; inhibition, % at 5.96 µM; AID 2606, 2010; in the data active = inhibition above about 38%;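 note: extracellular domain of Rv3671c used as enzyme; 0% = enzyme with DMSO and 100% = no enzyme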
# Target sequence (P9WHR9 whole entry, looked up, the tested form may be a part): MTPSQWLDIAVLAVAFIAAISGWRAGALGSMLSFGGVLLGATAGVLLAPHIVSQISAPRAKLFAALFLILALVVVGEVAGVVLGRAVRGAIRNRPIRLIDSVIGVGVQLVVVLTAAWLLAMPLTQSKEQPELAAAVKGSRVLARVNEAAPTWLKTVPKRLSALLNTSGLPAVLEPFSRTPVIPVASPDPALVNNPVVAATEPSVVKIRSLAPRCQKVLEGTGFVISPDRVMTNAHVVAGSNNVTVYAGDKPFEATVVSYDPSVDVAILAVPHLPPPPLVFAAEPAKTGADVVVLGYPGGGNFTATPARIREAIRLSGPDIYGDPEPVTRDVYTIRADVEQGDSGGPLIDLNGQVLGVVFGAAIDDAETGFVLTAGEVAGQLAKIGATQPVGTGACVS
# GDH-TPI inh: GDH-TPI coupling enzyme inhibitors, primary screen, artefact control for M. tuberculosis FBA inhibitor project, biochemical, absorbance, full deck; GDH-TPI coupled enzyme counterscreen, NADH absorbance; inhibition, % at 4.8 µM; 1.2% of 360,000 active; in the data active = inhibition above about 30%;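 note: 0% = DMSO wells and 100% = wells lacking the enzyme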
# Active calls of the source: *; ? = inconclusive; nt = no result given; + = active, no number.
SMILES,Mtb bLac sens,FBA Mtb inh,UGM FP inh,FadD28 binding,Rv3671c protease,GDH-TPI inh
Cc1nc2c(C#N)cnn2c2c1CCN(Cc1ccccc1)N2C,-7,7,1,0,-6,44*
COc1ccc(NC(=O)CSc2nc(O)cc(=O)n2-c2ccccc2)cc1,-5,0,0,-1,nt,2
CC1=C(C(=O)N(C)C)CC(CC(=O)NCc2cccs2)C(=O)N1Cc1ccc(F)cc1 (configuration not stated),nt,-1,nt,-1,nt,nt
O=C(NN1C(=O)/C(=C/c2ccc(O)c([N+](=O)[O-])c2)SC1=S)c1ccccc1Cl,-4,-21,2,21*,-10,5
N#Cc1nc(-c2ccc(OCc3ccccc3)cc2)oc1NCc1ccco1,-4,7,-1,2,6,20
COC(=O)c1c(C#N)c(N)nc2c1CCC2,-6,130*,7,-1,8,1
O=C(O)CC(NNC(=O)c1ccccc1)C(=O)Nc1ccc([N+](=O)[O-])cc1 (configuration not stated),-8,6,-2,1,20,31*
CCCSC1=N/C(=C\C=C\c2ccco2)C(=O)S1,22,-1,-2,15*,7,11
COc1cccc(NC(=O)CN(C)C(=O)c2cc3c(s2)CCCCC3)c1,2,-1,1,13*,-4,-3
CCOC(=O)CNC(=O)N1Cc2cc(-c3ccc(OC)cc3)ccc2-n2nncc2C1,nt,124*,nt,-5,nt,nt
Cc1cccc(-n2c3nc(=O)[nH]c(=O)c-3cc3c(C)nn(-c4ccccc4)c32)c1,-5,nt,1,nt,-2,nt
Nc1nccc(NCCSCc2ccccc2)n1,nt,0,nt,-3,nt,0
CS(=O)(=O)c1nc(-c2ccc(F)cc2)cc(C(F)(F)F)n1,nt,14,nt,-3,nt,7
NC(=O)c1ccc[n+](Cc2ccc(-c3ccccc3)cc2)c1,4,2,-2,nt,8,3
CC(C)CN(C(=O)c1ccc(-n2cncn2)c([N+](=O)[O-])c1)C1CCS(=O)(=O)C1 (configuration not stated),-11,1,4,22*,0,2
COc1ccc(-c2nnc(Nc3nc4c(OC)cccc4s3)o2)c(OC)c1,-2,60*,0,2,3,69*
COc1ccc(N=c2cc(-c3ccc(OC)cc3)oc3ccccc23)cc1,-4,13,nt,-1,0,18
Cc1noc(C)c1C(=O)N1CCC1(C)C(=O)NS(=O)(=O)c1cccc(Cl)c1 (configuration not stated),nt,-2,nt,-1,nt,6
COc1ccccc1C(=O)NCC(=O)OCc1nnc(-c2ccccc2)o1,nt,-2,nt,1,nt,5
COc1ccc(-c2cc3ccc(O)cc3oc2=O)cc1,?,+,4,-1,0,27
O=C(NC1CC1)c1ccc(-c2cnc3cccnn23)cc1,nt,+,nt,-1,nt,20
CN(C)c1cccc(NC2=CC(=[N+]3CCOCC3)CC(C)(C)C2)c1,-3,0,3,-1,5,37*
Cc1coc2cc3oc(=O)ccc3cc12,-4,3,2,nt,-10,-1
COc1ccccc1-c1nc(C(=O)NCC2CCCO2)cc2c1[nH]c1ccccc12 (configuration not stated),-3,24,2,-5,-22,7
Cn1c(=O)c2cc(NC(=O)Cc3cccc4ccccc34)ccc2n1-c1ccccc1,nt,4,nt,-1,nt,7
SMILES,Mtb bLac sens,FBA Mtb inh,UGM FP inh,FadD28 binding,Rv3671c protease,GDH-TPI inh
Cc1cc(C)c2sc(C)[n+](CCCS(=O)(=O)[O-])c2c1,2,6,-7,-1,2,0
COc1cccc(Nc2ccccc2C(=O)O)c1,-1,-2,2,1,11,7
Cc1cccn2c(=O)c3cc(C(=O)NC4CCS(=O)(=O)C4)sc3nc12 (configuration not stated),-9,192*,2,-3,0,27
Cc1[nH]n(-c2ccc([N+](=O)[O-])cc2)c(=O)c1C=NCCc1c(C)[nH]c2ccccc12,-3,-2,-1,-1,-2,31*
Oc1ccc(Cl)cc1C=Nc1ccccc1Br,-3,-1,-2,-4,1,-6
NC(=O)c1c(NC(=O)COC(=O)c2ccc(O)c(Cl)c2)sc2c1CCCC2,98,1,1,-3,-11,5
Cn1nc(C(C)(C)C)cc1C(=O)Nc1nc2c(s1)C(=O)CC(C)(C)C2,3,7,1,0,-7,40*
Cc1ccc(-n2c(C)cc(/C=N/NC(=O)c3ccc(CN4CCOCC4)cc3)c2C)cc1,42,1,3,-2,0,21
C#CCSc1nc(C)cc(C(=O)OCC)c1C#N,16,3,-2,-1,0,0
Cc1occc1C(=O)N/N=C/c1ccc(N(C)C)cc1,-9,12,5,-2,-7,81*
CCOC(=O)c1ccc(-n2c(CN3CCC(O)CC3)nc3ccc([N+](=O)[O-])cc3c2=O)cc1,31,0,-2,0,-2,45*
COc1cc(C=O)ccc1O,nt,-1,nt,-1,nt,58*
Cc1ccc(CNS(=O)(=O)c2ccc(F)c(F)c2)n1C,-2,2,0,0,-13,-6
CCCNC(=O)c1c(C)cc(=O)oc1C,0,1,-2,0,1,47*
CC1=N/C(=C\c2ccc(OC(C)C)cc2)C(=O)N1c1ccc(C(=O)O)cc1,40,1,-2,1,-13,33*
COCCCNC(=O)c1cc(S(=O)(=O)N2CCOCC2)ccc1SCc1cccc(OC)c1OC,-4,-1,-1,-3,12,1
COc1ccc2cc(S(=O)(=O)c3ccccc3)c(=O)oc2c1,-7,+,-1,-2,1,36*
CCOc1ccc(-c2nc(C#N)c(NCC3CCCO3)o2)cc1 (configuration not stated),19,177*,1,0,1,22
CC1=C(C(=O)N(C)C)CC(CC(=O)NC(c2ccccc2)c2ccccc2)C(=O)N1Cc1ccc(F)cc1 (configuration not stated),nt,1,nt,-2,nt,10
CCOc1ccc(N/N=C(/C#N)C(N)=O)cc1,3,-4,1,0,-5,33*
